According to ChEMBL document CHEMBL3988442, “University of Dundee, Small-Polar-MMV Screening Library” (2021):
Values joined by “and” are separate entries in the source; they are usually repeats but may differ in a detail not shown here. Equal entries are not always repeated. The campaign covered roughly 34,000 compounds. About 290 (0.85%) showed an effect of 50% or more. The entries come from a sample that favours strong results as a whole.

System: Plasmodium falciparum
Assay: Plasmodium falciparum sporozoite viability assay
Type: functional, organism-based
Design: scale not given: in the data most compounds retested in dose-response had high values

Compound | Percent Effect [%] | Percent Effect (10 mM as filed; unlikely as a test dose)
COCc1noc(-c2ccc(N3CCCCC3CO)nc2)n1 (stereo not given) | – | 100.3% and 99.37% and 102%
CCOC(=O)[C@@H]1[C@@H](O)C(=O)N(C)C12CCN(C(=O)c1ccco1)CC2 | 7.177 | –
N#Cc1c(N)nc2c(c1C1CCOC1)CCc1cc(O)ccc1-2 (stereo not given) | 4.476 | –
O=C(CCc1ccsc1)Nc1ccnn1C1CCS(=O)(=O)C1 (stereo not given) | -2.999 | –
Cc1n[nH]c(C2CN(C(=O)c3cc4c(s3)CCC4)CCO2)n1 (stereo not given) | – | -3.516% and -12.52% and -10.81%
COc1cccc(O[C@H]2CCN(c3nc(C)cc(C)n3)CC[C@@H]2O)c1 | 11.61 | –
O=C(O)[C@@H]1CN(C(=O)CC2CCCC2)C[C@H]1c1ccc(F)cc1 | 4.737 | –
CC(C)c1cc(C(=O)NCCn2nc3ccccn3c2=O)n[nH]1 | -7.561 | –
Cc1nn(C)c(Cl)c1C1CCCN1C(=O)c1cc(C2CC2)on1 (stereo not given) | 6.06 | –
COc1ccc(C(CO)NC(=O)Nc2cccc(F)c2)cc1 (stereo not given) | – | 72.06% and 80.87%
Cc1csc(CNC(=O)N2CCN(Cc3cc(C)on3)CC2)n1 | 3.68 | –
CN1CCOC(C(=O)Nc2ccc3c(c2)nc(C(C)(C)C)n3C)C1 (stereo not given) | – | 104.1% and 105.2%
Cc1cc(CN2CCOC(Cn3nc(C)cc3C)C2)on1 (stereo not given) | 2.612 | –
Cc1ccc(CN2CCCC(c3cncc(C)n3)C2)cn1 (stereo not given) | 7.699 | –
CC(NC(=O)c1cc(C(C)C)[nH]n1)C(=O)Nc1ccccc1 (stereo not given) | – | 72.25% and 63.23% and 81.29%
Cc1nnc2n1CCN(C(=O)c1cc(C)n(-c3ccccn3)c1C)C2 | – | -4.516% and -0.613% and 8.394%
Cc1noc(C2CCCN(C(=O)c3ccc(N(C)C)nc3)C2)n1 (stereo not given) | 8.423 | –
CSc1ccccc1C(=O)Nc1ccc(OC2CCN(C)CC2)cc1 | – | 86.05% and 73.83% and 74.05%
CC(C)n1nc2c(cc1=O)CN(c1nc3ccccc3s1)CC2 | – | 66.67% and 52.43% and 41.91%
CCCc1cc(NC(=O)c2cc(N3CCNC3=O)c(F)cc2F)n[nH]1 | -27.19 | –
CC(=O)Nc1ncc(S(=O)(=O)Nc2ccc3c(c2)OCCO3)s1 | – | 98.04% and 98.83%
Cn1ccc(C(=O)NCc2cccc(CN3CCCC3)c2)cc1=O | 11.38 | –
COc1c(CNCc2ccc3c(c2)OCO3)c(C(C)C)nn1C | 7.092 | –

Compound | Percent Effect [%] | Percent Effect (10 mM as filed; unlikely as a test dose)
Cc1ccc(C(O)CN2CCN(Cc3nccn3C)CC2)cc1C (stereo not given) | 1.122 | –
CNC(=O)CNC(=O)c1ccc(-c2scnc2C)nc1 | 1.458 | –
CN(C)CCNC(=O)C1Cc2nc(-c3ccccc3)sc2N1CC1CC1.O=C(O)C(F)(F)F (stereo not given) | – | 63.41% and 51.04% and 49.77%
CCCN1Cc2ccccc2CC1C(=O)NC (stereo not given) | -3.834 | –
O=C(CN1CCC(c2cc(=O)n3c(n2)CCCCC3)CC1)N1CCCC1 | -0.7803 | –
CC/N=c1\nc(NCC)nc2n1C(O)(Nc1cc(C)ccc1C)CS2 (stereo not given) | – | -7.651% and -13.62%
CN(C)C(=O)CN1CCC2(CC1)CC(=O)c1ccc3ccccc3c1O2 | – | 28.41% and 58.1% and 56.14%
CC(C(=O)N1CCOCC1)n1nc(-c2cccs2)cc(N)c1=O (stereo not given) | -6.596 | –
Cc1nc(C)c(COc2ccc(S(=O)(=O)N(C)C)cc2)s1 | – | 5.36% and 0% and 2.114%
COc1cc(N[C@@H](Cc2ccccc2)C(N)=O)ncn1 | 10.88 | –
CCN1CCN(CCCNc2ncccn2)CC1 | -11.01 | –
O=C(O)C1CCN(c2ccc(Sc3ccc(Br)cc3)nn2)CC1 | – | -3.247% and -5.657%
Cc1ccccc1CCNC(=O)CN1CCCC(Cn2cncn2)C1 (stereo not given) | 7.953 | –
O=C(NCCc1cc(N2CCOCC2)nc(NC2CC2)n1)C1CCCO1 (stereo not given) | 11.42 | –
CNC(=O)CN1CCCC12CCN(C(=O)c1ccccc1F)CC2.O=C(O)C(F)(F)F | -2.189 | –
COC(=O)CSCc1noc(-c2ccc(Cl)cc2)n1 | – | 72.7% and 74.65%
CSc1ccc(-c2nc(CN3CCC(NC(C)=O)C3)c(C)o2)cc1 (stereo not given) | – | 76.12% and 85.32% and 90.74%
CCOc1ccnc(N[C@@H](Cc2ccccc2)C(N)=O)n1 | 0.8772 | –
Nc1nc2c(c3c1C(=O)NC3=O)CCCC2 | – | -19.96% and -21.28%
CN(C)S(=O)(=O)NCC1CCN(Cc2ccccc2F)CC1 | – | -11.15% and -13.88%
CCC(CC)c1nnc(NC(=O)N2CCC(C(N)=O)CC2)s1 | – | -8.76% and -13.24%
CC(O)CN1CCN(C(=O)CCOc2ccccc2F)CC1 (stereo not given) | – | 8.088% and -8.879% and -8.774%
